Inconclusive results are not listed. Active and inactive are the calls of the source. Unless noted, the call rests on the fitted dose curve.
What was measured:
[1] = qHTS assay for small molecule agonists of retinoid X receptor alpha signaling (AID 588544); settings: HEK293T RXRa-UAS-bla, beta-lactamase reporter, 18 h; 530 nm emission;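 on activation: 0% = DMSO basal wells and 100% = reference agonist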
[2] = target: Retinoic acid receptor RXR-alpha (Homo sapiens) (UniProt P19793); experiment: as above; settings: HEK293T RXRa-UAS-bla, beta-lactamase reporter, 18 h; series mostly up to 76.7 µM
Sequence of Retinoic acid receptor RXR-alpha (Homo sapiens) (P19793 whole entry, looked up): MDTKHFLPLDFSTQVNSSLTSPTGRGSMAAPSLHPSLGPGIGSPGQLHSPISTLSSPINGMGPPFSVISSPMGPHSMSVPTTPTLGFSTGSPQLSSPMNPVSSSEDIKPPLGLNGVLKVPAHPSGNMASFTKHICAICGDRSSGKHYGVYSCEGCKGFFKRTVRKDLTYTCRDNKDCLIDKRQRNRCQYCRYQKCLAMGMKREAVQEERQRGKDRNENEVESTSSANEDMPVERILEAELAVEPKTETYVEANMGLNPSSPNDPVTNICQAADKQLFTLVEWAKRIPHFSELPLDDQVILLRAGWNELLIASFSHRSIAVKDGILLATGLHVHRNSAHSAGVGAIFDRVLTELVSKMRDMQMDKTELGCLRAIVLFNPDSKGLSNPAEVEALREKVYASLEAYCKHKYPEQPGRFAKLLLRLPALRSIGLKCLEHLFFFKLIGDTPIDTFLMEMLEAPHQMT

[3] = target: Thyroid hormone receptor beta (Homo sapiens) (UniProt P10828); experiment: qHTS assay for small molecule agonists of thyroid hormone receptor beta signaling (AID 588545); settings: TR-UAS-bla GripTite HEK 293, beta-lactamase ratio, agonist mode, 18 h, percent of T3 response, DMSO as zero; series mostly up to 76.7 µM;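 further: 0% = DMSO only and 100% = 10 nM T3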
Sequence of Thyroid hormone receptor beta (Homo sapiens) (P10828 whole entry, looked up): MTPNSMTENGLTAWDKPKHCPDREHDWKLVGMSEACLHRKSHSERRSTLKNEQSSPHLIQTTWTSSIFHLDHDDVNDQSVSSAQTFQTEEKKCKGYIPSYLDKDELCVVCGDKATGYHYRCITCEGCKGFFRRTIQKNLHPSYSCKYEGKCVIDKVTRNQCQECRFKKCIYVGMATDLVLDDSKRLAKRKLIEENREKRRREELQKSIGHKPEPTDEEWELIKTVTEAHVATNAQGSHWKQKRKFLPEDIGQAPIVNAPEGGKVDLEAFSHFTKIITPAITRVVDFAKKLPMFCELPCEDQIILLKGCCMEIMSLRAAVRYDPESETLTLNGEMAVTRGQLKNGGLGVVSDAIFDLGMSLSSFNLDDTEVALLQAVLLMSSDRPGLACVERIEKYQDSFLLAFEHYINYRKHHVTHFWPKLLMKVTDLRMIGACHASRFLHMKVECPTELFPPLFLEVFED
Outline: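 TR-UAS-bla-GripTite HEK 293 cells in medium with 2% charcoal/dextran FBS, 0.1 mM NEAA and 1 mM sodium pyruvate were treated with titrated compounds for 18 hrs at 37 C. Beta-lactamase reporter was read with CCF4 dye (ex 405, em 460/530 nm); EC50 from Hill fits.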

[4] = qHTS assay for small molecule antagonists of retinoid X receptor alpha signaling (AID 588546; active means well fitted inhibition curve with a large enough effect in the signal ratio, with a control signal flat, not every such curve was filed as active; the % refers to the signal ratio;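 further: cells stimulated with 9-cis-retinoic acid as agonist; on the % scale 0 is the no-effect control and ±100 the full control effect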); settings: HEK293T RXRa-UAS-bla, beta-lactamase ratio, antagonist mode; measured here: W530 green channel, cytotoxicity proxy
Outline: (§1)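 Beta-lactamase reporter inhibition, read as CCF4 fluorescence ratio (ex 405, em 460/530 nm) after 2 h at RT. HEK293T UAS-bla cells, 2500/well, were stimulated with 9-cis-RA at 500 or 100 nM final alongside test compound for 18 h at 37 C.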

[5] = target: Retinoic acid receptor RXR-alpha (Homo sapiens) (UniProt P19793); experiment: as above; settings: HEK293T RXRa-UAS-bla, beta-lactamase ratio, antagonist mode
Outline: as §1

[6] = target: Thyroid hormone receptor beta (Homo sapiens) (UniProt P10828); experiment: qHTS assay for small molecule antagonists of thyroid hormone receptor beta signaling (AID 588547; active means well fitted inhibition curve with a large enough effect in the signal ratio, with a control signal flat, not every such curve was filed as active; the % refers to the signal ratio;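 further: cells stimulated with 0.4 nM T3 agonist during compound exposure; on the % scale 0 is the no-effect control and ±100 the full control effect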); settings: TR-UAS-bla HEK293, beta-lactamase ratio, antagonist mode, 18 h
Outline: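 TR-UAS-bla GripTite HEK293 cells in 2% charcoal/dextran FBS medium were preincubated 4 h at 37 C, given compound (0.59 nM to 92 uM) plus 0.4 nM T3 (final) for 18 h, then CCF4 for 2 h at RT; Hill fit gave IC50.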

[7] = target: Voltage-gated inwardly rectifying potassium channel KCNH2 (Homo sapiens) (UniProt Q12809); experiment: qHTS Assay for Small Molecule Inhibitors of the Human hERG Channel Activity (AID 588834; active means well fitted curve in the direction sought with a large enough effect; an effect the other way counts as inactive or inconclusive;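 further: top concentration of the series differs between compounds; on the % scale 0 is the no-effect control and ±100 the full control effect; lower thallium flux fluorescence means stronger hERG block; nearly all actives have a fitted effect of over 50% in size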); settings: U2OS BacMam hERG, FluxOR thallium flux fluorescence; series mostly up to 92.2 µM
Sequence of Voltage-gated inwardly rectifying potassium channel KCNH2 (Homo sapiens) (Q12809 whole entry, looked up): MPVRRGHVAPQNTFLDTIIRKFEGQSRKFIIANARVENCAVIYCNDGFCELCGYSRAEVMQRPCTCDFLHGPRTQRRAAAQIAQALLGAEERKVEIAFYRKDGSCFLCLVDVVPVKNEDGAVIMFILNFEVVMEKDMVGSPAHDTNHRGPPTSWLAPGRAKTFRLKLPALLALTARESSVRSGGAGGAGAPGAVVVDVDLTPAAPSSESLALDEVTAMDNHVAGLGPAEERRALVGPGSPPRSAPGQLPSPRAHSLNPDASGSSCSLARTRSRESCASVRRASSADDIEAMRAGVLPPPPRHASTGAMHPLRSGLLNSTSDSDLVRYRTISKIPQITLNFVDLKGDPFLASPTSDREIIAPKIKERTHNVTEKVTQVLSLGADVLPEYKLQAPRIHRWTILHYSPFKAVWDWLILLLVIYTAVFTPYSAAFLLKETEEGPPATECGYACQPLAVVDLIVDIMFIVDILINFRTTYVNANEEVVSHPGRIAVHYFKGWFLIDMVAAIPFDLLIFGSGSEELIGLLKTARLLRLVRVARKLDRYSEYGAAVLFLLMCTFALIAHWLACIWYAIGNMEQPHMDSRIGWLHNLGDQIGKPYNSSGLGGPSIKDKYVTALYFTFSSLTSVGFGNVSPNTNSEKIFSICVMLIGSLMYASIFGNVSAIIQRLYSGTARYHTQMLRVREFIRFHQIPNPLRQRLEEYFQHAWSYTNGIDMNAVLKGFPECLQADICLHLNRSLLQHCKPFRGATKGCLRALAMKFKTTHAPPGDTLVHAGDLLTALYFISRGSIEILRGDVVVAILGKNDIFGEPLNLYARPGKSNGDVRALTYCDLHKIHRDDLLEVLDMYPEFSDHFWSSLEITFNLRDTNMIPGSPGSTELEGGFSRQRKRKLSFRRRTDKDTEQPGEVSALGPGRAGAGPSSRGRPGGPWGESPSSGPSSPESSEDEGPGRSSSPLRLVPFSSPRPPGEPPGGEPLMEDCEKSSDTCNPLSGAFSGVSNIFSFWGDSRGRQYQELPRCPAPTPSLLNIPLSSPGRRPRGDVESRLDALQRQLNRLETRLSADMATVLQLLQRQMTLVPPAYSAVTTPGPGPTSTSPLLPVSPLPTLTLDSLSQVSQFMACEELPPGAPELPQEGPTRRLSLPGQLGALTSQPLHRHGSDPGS
Outline: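 Step 1: BacMam hERG transduction of U2OS, 4 hrs RT. Step 2: overnight 37 °C, plate 2000 cells/well, 4 hr. Step 3: FluxOR load, compound 10 min, stimulate, read fluorescence.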

[8] = qHTS assay for small molecule activators of the nuclear factor-kappa B (NF-kB) signaling pathway (AID 651749; active means well fitted activation curve with a large enough effect in the signal ratio; the % refers to the signal ratio; further: % of control where 0% means no effect); settings: NF-kB-bla ME-180 cells, beta-lactamase FRET ratio, 16 h; stronger effect = higher value
Outline: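 Human ME-180 cervical cells with an NF-kB-bla construct; compounds added via 23 nL pin transfer, DMSO as vehicle; incubation 16 hr. Reporter activity measured by FRET disruption.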

[9] = qHTS assay for environmental chemicals that activate the Aryl hydrocarbon Receptor (AhR) signaling pathway (AID 651777; active means well fitted curve in the direction sought with a large enough effect; an effect the other way counts as inactive or inconclusive; further: % of control where 0% means no effect; nearly all actives have a fitted effect of over 15% in size); settings: 1A2-DRE human hepatoma cells, luciferase, 24 h; activation: stronger effect = higher value
Outline: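 Concentration–response screening used 1,200 1A2-DRE cells per well, 24 hr compound exposure (37 C, 5% CO2), and One-Glo luminescence as the AhR-driven CYP1A2 reporter signal.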

[10] = target: Peroxisome proliferator-activated receptor alpha (Homo sapiens) (UniProt Q07869); experiment: qHTS assay for small molecule agonists of the peroxisome proliferator-activated receptor alpha (PPARalpha) signaling pathway (AID 651778; active means well fitted curve in the direction sought with a large enough effect; an effect the other way counts as inactive or inconclusive; further: % of control where 0% means no effect); settings: PathHunter PPARalpha complementation, chemiluminescence, 6 h; stronger effect = higher value
Sequence of Peroxisome proliferator-activated receptor alpha (Homo sapiens) (Q07869 whole entry, looked up): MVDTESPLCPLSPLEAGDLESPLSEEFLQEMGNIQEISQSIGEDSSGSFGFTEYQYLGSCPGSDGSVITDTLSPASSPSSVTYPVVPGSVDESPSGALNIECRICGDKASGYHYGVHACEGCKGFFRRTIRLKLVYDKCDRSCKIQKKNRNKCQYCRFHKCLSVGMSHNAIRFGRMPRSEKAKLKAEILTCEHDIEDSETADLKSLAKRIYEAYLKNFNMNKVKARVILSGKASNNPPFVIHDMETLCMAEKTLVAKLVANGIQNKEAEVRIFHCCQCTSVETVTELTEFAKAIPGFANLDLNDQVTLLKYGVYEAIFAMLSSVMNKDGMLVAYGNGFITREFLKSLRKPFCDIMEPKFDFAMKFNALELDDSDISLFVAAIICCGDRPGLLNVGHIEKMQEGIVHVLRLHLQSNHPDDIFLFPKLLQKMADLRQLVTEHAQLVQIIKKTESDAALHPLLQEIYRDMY
Outline: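 Cells plated at 2,000/well and held overnight at 37 C, 5% CO2, then compound added by pin tool for 6 hr; after PathHunter detection reagent and 60 min at room temperature, chemiluminescence from enzyme complementation was read.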

[11] = qHTS assay for small molecule agonists of the antioxidant response element (ARE) signaling pathway measured by Nrf2-dependant transcriptional activity (AID 720636; active means well fitted curve in the direction sought with a large enough effect in the repeat runs; an effect the other way counts as inactive or inconclusive;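 further: HepG2 cells with an ARE-driven luciferase reporter; % of control where 0% means no effect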); settings: ARE-luc HepG2, Nrf2 luciferase reporter, 16 h; series mostly up to 92.4 µM
Outline: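 Attachment 6 hr at 37 C, then compound versus DMSO vehicle for 16 hr in ARE-luc HepG2 cells (1% dialyzed FBS); luminescence recorded 30 min after ONE-Glo addition at room temperature.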

[12] = qHTS assay for small molecule antagonists of the retinoid-related orphan receptor gamma (ROR-gamma) signaling pathway - cell viability counter screen (AID 720652; active means well fitted curve in the direction sought with a large enough effect in the repeat runs; an effect the other way counts as inactive or inconclusive;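 further: CHO reporter cells with doxycycline-induced ROR-gamma expression; compound exposure lasted 16 hr before ATP read; on the % scale 0 is the no-effect control and ±100 the full control effect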); settings: RORgamma reporter cell line viability counter screen; series mostly up to 92.2 µM
Outline: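 Steps: seed CHO cells bearing TET-inducible ROR and ROR response element-luciferase; rest 5 hr at 37 C; add compound, then doxycycline; incubate 16 hr; add CellTiter-Glo and read luminescence as ATP-based viability.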

[13] = qHTS assay for small molecule agonists of the antioxidant response element (ARE) signaling pathway measured by Nrf2-dependant transcriptional activity - cell viability counter screen (AID 720653; active means well fitted curve in the direction sought with a large enough effect in the repeat runs; an effect the other way counts as inactive or inconclusive; further: on the % scale 0 is the no-effect control and ±100 the full control effect); settings: ARE-bla HepG2 viability, CellTiter-Glo ATP luminescence, 16 h; stronger effect = lower value
Outline: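 ARE-bla HepG2 cells (2,000/well) rested 5 hrs at 37C/5% CO2, then exposed to compounds in DMSO for 16 hrs. Viability was read in the same wells as intracellular ATP by luminescence, 30 min at room temperature after reagent addition.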

[14] = qHTS assay for small molecule activators of the p53 signaling pathway (AID 651743; active means well fitted activation curve with a large enough effect in the signal ratio, not every such curve was filed as active; the % refers to the signal ratio; further: % of control where 0% means no effect); settings: HCT-116 p53RE-bla, beta-lactamase FRET ratio, 16 h; stronger effect = higher value
Outline: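 Agonist-mode quantitative HTS in HCT-116 cells carrying a p53-response-element beta-lactamase reporter; 16 h compound treatment at 37 C, then FRET substrate loading for 2 h at room temperature and fluorescence read.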

[15] = qHTS assay for small molecule disruptors of the mitochondrial membrane potential - 1 hr assay (AID 651754); settings: series mostly up to 92.2 µM; further: nearly all actives have a fitted effect of over 35% in size; further: potency means the concentration at half of the fitted maximal effect
Outline: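 Loss of mitochondrial potential shifts the cationic dye from red mitochondrial aggregates to green cytoplasmic monomers. Cells (HepG2) are treated with compound for 1 hr before a 30 min dye incubation at 37C.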

[16] = qHTS assay for small molecule disruptors of the mitochondrial membrane potential - 5 hr assay (AID 651755); settings: JC-1-type ratio dye; series mostly up to 92.2 µM; further: on the % scale 0 is the no-effect control and ±100 the full control effect; nearly all actives have a fitted effect of over 40% in size
Outline: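 Seed HepG2 overnight, add compound, incubate 5 hr at 37C and 5% CO2, stain 30 min with Mito-MPS, then measure monomer (490/535 nm) and aggregate (540/590 nm) fluorescence.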

[17] = target: Tumor necrosis factor (Homo sapiens) (UniProt P01375); experiment: qHTS assay to identify small molecules that stimulate Tumor Necrosis Factor-alpha (TNF-alpha) secretion (AID 651757; active means well fitted curve in the direction sought with a large enough effect in the signal ratio; the % refers to the signal ratio; further: 0% is about no effect); settings: Human cells, HTRF 665/615 ratio; series mostly up to 92.2 µM
Sequence of Tumor necrosis factor (Homo sapiens) (P01375 whole entry, looked up): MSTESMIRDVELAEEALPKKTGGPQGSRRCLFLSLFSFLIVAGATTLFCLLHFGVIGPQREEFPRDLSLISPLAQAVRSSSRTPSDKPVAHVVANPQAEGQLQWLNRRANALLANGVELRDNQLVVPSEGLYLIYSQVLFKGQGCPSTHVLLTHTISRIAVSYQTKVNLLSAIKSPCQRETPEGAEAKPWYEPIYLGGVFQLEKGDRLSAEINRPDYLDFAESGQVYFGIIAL
Outline: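 Human monocytic THP-1 cells are plated, treated with compound and held at 37 C for 17 hrs. Labeled anti-TNF-alpha antibody mixture is then added; after 3 hr at room temperature, TR-FRET signal reports secreted TNF-alpha.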

[18] = target: Nuclear receptor ROR-gamma (Homo sapiens) (UniProt P51449); experiment: qHTS assay for small molecule antagonists of the retinoid-related orphan receptor gamma (ROR-gamma) signaling pathway (AID 651802; active means well fitted curve in the direction sought with a large enough effect; an effect the other way counts as inactive or inconclusive;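 further: CHO cells with doxycycline-induced ROR-gamma expression; on the % scale 0 is the no-effect control and ±100 the full control effect; nearly all actives have a fitted effect of over 60% in size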); settings: ROR-gamma antagonist cell reporter assay; series mostly up to 92.2 µM
Sequence of Nuclear receptor ROR-gamma (Homo sapiens) (P51449 whole entry, looked up): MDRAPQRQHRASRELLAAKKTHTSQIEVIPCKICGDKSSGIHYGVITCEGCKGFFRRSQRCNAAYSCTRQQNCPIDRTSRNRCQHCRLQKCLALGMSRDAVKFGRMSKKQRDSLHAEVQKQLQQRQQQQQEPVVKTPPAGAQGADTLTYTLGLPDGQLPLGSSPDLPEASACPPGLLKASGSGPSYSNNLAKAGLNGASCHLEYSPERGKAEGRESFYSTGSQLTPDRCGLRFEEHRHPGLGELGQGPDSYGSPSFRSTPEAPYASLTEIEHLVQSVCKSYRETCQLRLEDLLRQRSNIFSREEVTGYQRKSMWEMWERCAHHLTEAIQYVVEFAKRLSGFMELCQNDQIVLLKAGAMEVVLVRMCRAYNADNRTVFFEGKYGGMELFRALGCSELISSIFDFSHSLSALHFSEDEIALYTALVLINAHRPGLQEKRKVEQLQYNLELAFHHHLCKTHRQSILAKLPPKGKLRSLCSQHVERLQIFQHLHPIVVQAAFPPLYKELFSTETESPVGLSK
Outline: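 Steps: cells dispensed; compound or DMSO transferred by pin tool; doxycycline added to induce the ROR response element-driven luciferase; plates held 16hr at 37C; ONE-Glo added and luminescence measured.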

[19] = qHTS assay for small molecule agonists of the antioxidant response element (ARE) signaling pathway (AID 651741; active means well fitted activation curve with a large enough effect in the signal ratio; the % refers to the signal ratio; further: % of control where 0% means no effect); settings: HepG2 ARE-bla reporter, beta-lactamase FRET ratio, 16 h; series mostly up to 96 µM
Outline: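 Reporter: beta-lactamase under ARE, stably in HepG2. Exposure: 16 h, 37 C, compounds delivered in DMSO by pin tool after 5 h cell preincubation. Readout: FRET substrate fluorescence after 2 h at RT.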

Cc1c(N)cccc1N
-4.94%: max response [4]
-3.37%: max response [1]
inactive: outcome [2] | outcome [3] | max response [5] -6.28% | activity change % (negative = inhibition) [6] -2.96% | Potency [7] | activation [8] -1.33% | activation [9] 6.39% | max response [10] 0.845% | outcome [11] | Potency [12] | max response [13] 1.04%

NC(=O)c1cccc([N+](=O)[O-])c1
2.13%: max response [1]
-10.9%: max response [4]
inactive: outcome [2] | outcome [3] | max response [5] -6.67% | activity change % (negative = inhibition) [6] 12.3% | Potency [7] | activation [14] 8.78% | Potency [15] | Potency [16] | Potency [17] | activation [9] 0.373% | Potency [18] | outcome [11] | Potency [12] | max response [13] -9.57%

COc1ccc(N)c(OC)c1
-3.88%: max response [1]
active: Potency [15] 37.6 µM
-0.758%: max response [4]
inactive: outcome [2] | outcome [3] | max response [5] -1.72% | activity change % (negative = inhibition) [6] -1.14% | Potency [7] | activation [14] 1.84% | activation [9] 3.03% | max response [10] 4.7% | Potency [18] | outcome [11] | Potency [12] | max response [13] 4.1%

CC(=O)CC(C)C
-1.65%: max response [4]
inactive: outcome [2] | outcome [3] | max response [5] 12.3% | activity change % (negative = inhibition) [6] -3.32% | Potency [19] | activation [14] -2.45% | activation [8] 0.24% | Potency [15] | Potency [16] | Potency [17] | activation [9] -0.041% | Potency [18] | outcome [11] | Potency [12]
-6.71%: max response [1]

— PubChem BioAssay (NCATS)
